GALK inh – qHTS Assay for Inhibitors of Human Galactokinase (GALK). Purified GALK, Kinase-Glo residual ATP luminescence. 270,000 compounds, 0.007% hits. Potency, µM (top dose mostly 57.5 µM), for the others: at the top dose activity change, negative = inhibition, actives largely listed as inhibitors. P51570
Target sequence (P51570 whole entry, looked up): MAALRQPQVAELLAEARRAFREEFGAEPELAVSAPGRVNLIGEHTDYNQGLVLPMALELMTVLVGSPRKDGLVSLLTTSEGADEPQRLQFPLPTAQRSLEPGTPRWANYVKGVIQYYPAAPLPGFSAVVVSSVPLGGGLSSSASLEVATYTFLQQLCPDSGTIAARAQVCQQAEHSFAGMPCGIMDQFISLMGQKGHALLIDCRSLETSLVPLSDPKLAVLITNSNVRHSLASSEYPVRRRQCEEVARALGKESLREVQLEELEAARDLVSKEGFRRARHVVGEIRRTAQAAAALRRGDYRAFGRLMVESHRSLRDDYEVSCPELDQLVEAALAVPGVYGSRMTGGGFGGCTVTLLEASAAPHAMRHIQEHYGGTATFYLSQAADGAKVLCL
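Luminescence from leftover ATP (Ultra-Glo luciferase/luciferin) served as read-out after a 1 h room-temperature reaction of 5 nM GALK with 35 uM ATP and 100 uM galactose.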
PKM2 activator – qHTS Assay for Activators of Human Muscle isoform 2 Pyruvate Kinase. purified PKM2, Kinase-Glo ATP luminescence, activation; response scale: 0% is enzyme alone, no compound. 260,000 compounds, 0.34% hits. Potency, µM (series often up to 57.5 µM), inactives show at the highest dose activation, actives largely listed as activators; note: nearly all actives have a fitted effect of over 55% in size
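hPK-M2, >95% pure; 0.1 mM ADP / 0.5 mM PEP final; imidazole pH7.2 buffer w/ 7 mM MgCl2, 50 mM KCl; 1 h RT; Kinase-Glo lum. Intermediate enzyme activity for dual inhibitor/activator qHTS.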
TrxR1 substrate – qHTS Assay for Substrates of Mammalian Selenoprotein Thioredoxin Reductase 1 (TrxR1): qHTS; Thioredoxin reductase 1, cytoplasmic (Rattus norvegicus), O89049; purified TrxR1 substrate turnover, NADPH consumption readout; Potency, µM (top dose mostly 114 µM), for the others: top-dose activity change, negative = substrate turnover; 390,000 compounds, 0.01% hits; AID 588456, 2011; note: nearly all actives have a fitted effect of over 50% in size
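Rat TrxR1, dispensed at 90 nM, was prereduced with 400 uM NADPH (final) for 5 min at ~22 deg C, then incubated with compound 15 min before 400 uM selenite. A first-read NADPH fluorescence drop versus no-compound background flagged substrates.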
Anesthetic bind – qHTS Assay for Identification of Novel General Anesthetics | apoferritin/1-aminoanthracene competitive binding, fluorescence | Potency, µM (titrated, usually from 77.5 µM), for the others: at the top dose activity change, negative = displacement, hits mostly inhibitors | 350,000 compounds, 0.074% hits; note: nearly all actives have a fitted effect of over 20% in size
Target sequence (P02791 2-175 limits assumed): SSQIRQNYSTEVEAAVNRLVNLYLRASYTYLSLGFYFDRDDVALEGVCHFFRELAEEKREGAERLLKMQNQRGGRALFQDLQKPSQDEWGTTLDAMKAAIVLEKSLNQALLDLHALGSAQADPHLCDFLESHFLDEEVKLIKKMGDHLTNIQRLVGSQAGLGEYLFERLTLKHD
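Apoferritin-based anesthetic binding model; compound displacement of fluorescent 1-AMA measured as endpoint fluorescence after 10 minutes at room temperature, scaled to free-ligand and complex controls.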
IDH1 R132H inh – qHTS for Inhibitors of mutant isocitrate dehydrogenase 1 (IDH1): qHTS | Potency, µM (doses to about 76.6 µM), without a hit: top-dose activity change, negative = inhibition, most hits filed as inhibitors | IDH1-R132H enzyme, NADPH consumption, diaphorase/resazurin fluorescence | AID 602179, 2012 | 390,000 compounds, 0.093% hits | Isocitrate dehydrogenase [NADP] cytoplasmic (Homo sapiens), O75874; note: nearly all actives have a fitted effect of over 65% in size
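IDH1-R132H (0.5 ug/mL) preincubated 30 min with compound, then NADPH (0.016 mM) and alpha-KG (2 mM) added; 80 min at RT, pH 7.5. Remaining NADPH coupled via diaphorase/resazurin to fluorescence (540/590 nm); concentration-response curves normalized to no-enzyme control.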
TrxR1 inh – qHTS Assay for Inhibitors of Mammalian Selenoprotein Thioredoxin Reductase 1 (TrxR1): qHTS; Thioredoxin reductase 1, cytoplasmic (Rattus norvegicus), O89049; recombinant rTrxR1, NADPH fluorescence consumption, selenite substrate; Potency, µM (titrated, usually from 114 µM), for inactives: at the top dose activity change, negative = inhibition, actives largely listed as inhibitors; 390,000 compounds, 1% hits; AID 588453, 2011; note: nearly all actives have a fitted effect of over 65% in size
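Rat TrxR1 (90 nM in the dispensed reagent) was pre-reduced with 400 uM NADPH for 5 min at room temperature, then incubated with compound for 15 min. After 400 uM selenite was added, NADPH fluorescence (Ex 340/Em 450 nm) was followed for 8 min.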
An asterisk follows results filed as active; ? = inconclusive; · = no result shown; [ ] = another dose, or the depositor's remark. An excerpt weighted towards active compounds, which were near 1.3% of everything screened. Calls come from the whole dose curve; as a rule, active = well fitted curve in the direction sought with a large enough effect; inconclusive = small, poorly fitted or top-dose-only effect, or another doubt; inactive = no such curve, though single readings can be large; an effect the other way counts as inactive or inconclusive. % is set by controls: 0 for no effect and ±100 for the full control effect; potency is the fitted concentration of half-maximal effect.

SMILES	GALK inh	PKM2 activator	TrxR1 substrate	Anesthetic bind	IDH1 R132H inh	TrxR1 inh
O=C1CC(Sc2nnnn2C2CCCCC2)C(=O)N1c1ccccc1 (configuration not stated)	-3.2%	10.2%	13.1%	-1.7%	6.8%	?
Cc1ccccc1NC(=O)c1ccc(S(=O)(=O)N2CCCC2)cc1	0.2%	2.3%	-2.7%	-12.4%	0.0%	0.3%
NC(=O)c1ccc(-c2ccc(Br)cc2)o1	-0.6%	0.3%	24.3%	?	-5.1%	-18.5%
CCN(CC)/[N+]([O-])=N/Oc1cc(O/N=[N+](\[O-])N(C)C)c([N+](=O)[O-])cc1[N+](=O)[O-]	·	·	-10.3%	-14.7%	·	11.2µM*
CC(=O)c1c(C)c(C)c2n1CCn1c(C)ccc1-2	4.1%	6.2%	0.7%	1.6%	0.0%	25.1µM*
COc1cc2c(NC3CCN(C)CC3)nc(N3CCCN(C)CC3)nc2cc1OCC1CCNCC1	·	·	99.4%	·	·	?
CC1(C)COC(c2cc([N+](=O)[O-])ccc2Cl)=N1	-2.7%	3.1%	9.3%[57.1 µM]	?	-1.2%	7.8%[57.1 µM]
CN(C)CCCN(C(=O)CCS(=O)(=O)c1ccccc1)c1nc2cc3c(cc2s1)OCO3	4.5%	16.5%	2.5%	-10.3%	5.0%	6.31µM*
CCCC(O)(CCN1CCCCC1)c1ccc(OCC)cc1 (configuration not stated)	0.7%	-2.3%	-3.3%	-15.0%	-5.3%	50.1µM*
Cc1ccc(N(C(=O)C(F)(F)F)C(C(=O)NC2CCCCC2)c2cccs2)cc1C (configuration not stated)	-1.9%	-1.5%	3.0%	-6.9%	2.8%	7.9%
CN1/C(=C\C=O)C(C)(C)c2ccccc21	8.2%	3.4%	-7.7%	-10.2%	12.9%	11.7%[57.1 µM]
Cc1ccc(S(=O)(=O)c2ccc([N+](=O)[O-])cn2)cc1	0.6%	·	-7.5%	-4.6%	13.9%	0.447µM*
CCc1nc(-c2ccc(C)c(S(=O)(=O)N3CCN(c4ccc(C(C)=O)cc4)CC3)c2)no1	·	·	-1.1%[57.1 µM]	-1.6%	12.5%	15.3%[57.1 µM]
Cc1cc(C)c(S(=O)(=O)N2CCN(C(=O)CCn3nc(C)c(C)c3C)CC2)c(C)c1	16.9%	14.1µM*	5.0%[57.1 µM]	-11.6%	3.6%	6.7%[57.1 µM]
Cc1ccc2cc(CN(Cc3nnnn3Cc3ccco3)CC3CCCO3)c(=O)[nH]c2c1C (configuration not stated)	2.5%	21.5%	-6.0%	-6.3%	7.4%	25.1µM*
CCc1ccc(N(C(=O)Cc2cccs2)C(C(=O)NC2CCCCC2)c2cn(C)nc2C)cc1 (configuration not stated)	0.1%	-0.2%	-6.4%	-6.7%	-0.5%	-8.5%
COc1cccc(-c2oc3ccc(C)cc3c(=O)c2O)c1	·	·	-3.8%	11.6%	-21.4%	24.2%
COCc1cc(O)c(O)c(O)c1-c1c(COC)cc(O)c(O)c1O	·	·	-9.3%	6.1%	·	14.1µM*
Cc1cc(NC(=O)CSc2nc3c(c(=O)n(C)c(=O)n3C)n2C(C)C)no1	-1.8%	28.2µM*	6.0%	7.1%	5.5%	17.1%
Cc1ccc(C(=O)Nc2nc(-c3ccco3)c(-c3ccco3)s2)o1	·	·	-7.4%	·	-3.3%	25.1µM*
CC1(C)Cc2c(C#N)c(N3CCN(C(=O)c4ccco4)CC3)nc(-c3ccco3)c2CS1	-3.4%	?	26.7%	-21.0%	2.4%	7.08µM*
O=C(/C=C/c1cc(Br)ccc1O)c1ccco1	-6.4%	1.0%	-6.6%	-16.6%	-10.0%	35.5µM*
CN(C)S(=O)(=O)c1ccc2c(c1)N(CC(=O)Nc1ccc(F)cc1)C(=O)CS2	·	·	2.5%[57.1 µM]	0.6%	0.0%	22.1%[57.1 µM]
Brc1ccc(C2C=Cc3ccccc32)cc1 (configuration not stated)	·	·	-3.0%	·	·	?
NC(=O)CCN1CCCCC1	4.8%	-0.4%	-3.8%	-0.3%	-5.2%	4.1%
SMILES	GALK inh	PKM2 activator	TrxR1 substrate	Anesthetic bind	IDH1 R132H inh	TrxR1 inh
c1coc(C2=Nc3cccc4cccc(c34)N2)c1	-1.9%	-37.3%	-7.0%	-20.4%	0.0%	35.5µM*
CCOC(=O)c1c(C)c(C(=O)NCc2ccc(Cl)cc2)c(C)n1CC	·	·	1.2%	-0.6%	-13.3%	7.8%
N=C1/C(=C\c2coc3ccccc3c2=O)C(=O)N=C2SC(c3ccncc3)=NN12	?	22.5%	17.7%[0.0914 µM]	-7.9%	?	?
O=[N+]([O-])c1ccc(/C=N/NS(=O)(=O)c2ccc(Cl)cc2)o1	-1.0%	1.8%	-4.9%	-10.7%	0.7%	14.1µM*
Cc1ccc(-c2ccc(=O)n(CC(=O)NCc3ccco3)n2)cc1	-0.4%	1.0%	7.5%	8.91µM*	4.5%	6.0%
Cc1noc(/C=C/c2ccccc2F)c1S(=O)(=O)N1CCC(C(=O)Nc2ccc(C#N)cc2)CC1	·	·	3.9%[57.1 µM]	-10.0%	3.8%	28.5%[57.1 µM]
CCCCc1nc(NCCNC(=O)c2ccco2)c(C#N)c2c1CSC(C)(C)C2	-4.2%	-10.8%	76.8%	-16.3%	-2.8%	50.1µM*
COc1ccc(-c2nc(CS(=O)CC(=O)NCc3ccc(C)cc3)c(C)o2)cc1OC (configuration not stated)	-3.0%	·	8.6%	-15.8%	7.5%	50.1µM*
O=C(CCl)NC(=O)NC12CC3CC(CC(C3)C1)C2	-5.9%	-3.5%	7.8%	?	-5.4%	14.1µM*
Oc1cc2c(cc1C(c1ccc(Cl)c(Cl)c1)N1CCCC1)OCO2 (configuration not stated)	-0.1%	15.8%	2.9%[57.1 µM]	?	27.8%	3.55µM*
CC(=O)Nc1cc(OC(C)=O)c2nonc2c1OC(C)=O	-17.8%	3.4%	?	-11.8%	10.9%	130.7%[57.1 µM]
CCCOC(=O)c1cc(-c2ccc(/C=C3/C(=O)N(C)C(=O)C(C#N)=C3C)o2)ccc1Cl	·	·	2.2%	·	13.1%	17.8µM*
Cc1cccc(C(=O)Nc2ccc(N3CC=C(c4ccccc4C)CC3)c(C(=O)O)c2)c1	·	·	-3.1%[57.1 µM]	-10.2%	-26.2%	4.7%[57.1 µM]
O=c1[nH]c2cc3c(cc2cc1CN(Cc1cccnc1)Cc1nnnn1Cc1ccco1)OCCO3	-1.9%	?	55.9%	102.6%	3.3%	11.2µM*
Cc1ccc(C)c(N2CCN(S(=O)(=O)c3ccc(-c4coc(C)n4)cc3)CC2)c1	·	·	1.4%[57.1 µM]	-6.1%	-9.3%	20.8%[57.1 µM]
O=C1Cc2ccccc2C(=O)N1Nc1ccccc1	·	·	-7.4%	·	-1.1%	50.1µM*
Cc1nn(-c2ccccc2)c2[nH]c(=O)c(CNc3ccc(N4CCOCC4)cc3)cc12	1.4%	13.7%	3.7%[57.1 µM]	-18.8%	15.9%	-24.4%

Compound activity deposited in PubChem BioAssay by National Center for Advancing Translational Sciences (NCATS).
